# According to PubChem BioAssay (Tox21):
# Values joined by “and” are separate entries in the source; they are usually repeats but may differ in a detail not shown here. Identical values can stand only once. Records with an inconclusive call do not appear. Entries that show only a call come without a potency. Unmarked numbers belong to inactive results. Active and inactive are the calls of the source. Calls come from the whole dose curve; as a rule, active = well fitted curve in the direction sought with a large enough effect in the repeat runs; inconclusive = weak or mixed curves; inactive = no such curve, though single readings can be large; an effect the other way counts as inactive or inconclusive.
# Target: Cytochrome P450 1A2 (Homo sapiens) (UniProt P05177)
# Assay: Cytochrome P450 Family 1 Subfamily A Member 2 (CYP1A2) small molecule antagonists: luciferase reporter qHTS assay (AID 1671199)
# Conditions: P450-Glo CYP1A2 enzyme, luciferin luminescence, 1 h; series mostly up to 115 µM
# How it was run: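 Luminescence readout (relative luminescence units) after luciferin detection reagent, 20 min RT. Preceded by 1 h room-temperature CYP1A2 reaction with NADPH regeneration solution following 10 min compound preincubation with enzyme and proluciferin substrate. Furafylline positive control.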
# Note: nearly all actives have a fitted effect of over 50% in size.
# Potency is the fitted concentration of half-maximal effect.
# Chain of Cytochrome P450 1A2 (Homo sapiens) (P05177 whole entry, looked up): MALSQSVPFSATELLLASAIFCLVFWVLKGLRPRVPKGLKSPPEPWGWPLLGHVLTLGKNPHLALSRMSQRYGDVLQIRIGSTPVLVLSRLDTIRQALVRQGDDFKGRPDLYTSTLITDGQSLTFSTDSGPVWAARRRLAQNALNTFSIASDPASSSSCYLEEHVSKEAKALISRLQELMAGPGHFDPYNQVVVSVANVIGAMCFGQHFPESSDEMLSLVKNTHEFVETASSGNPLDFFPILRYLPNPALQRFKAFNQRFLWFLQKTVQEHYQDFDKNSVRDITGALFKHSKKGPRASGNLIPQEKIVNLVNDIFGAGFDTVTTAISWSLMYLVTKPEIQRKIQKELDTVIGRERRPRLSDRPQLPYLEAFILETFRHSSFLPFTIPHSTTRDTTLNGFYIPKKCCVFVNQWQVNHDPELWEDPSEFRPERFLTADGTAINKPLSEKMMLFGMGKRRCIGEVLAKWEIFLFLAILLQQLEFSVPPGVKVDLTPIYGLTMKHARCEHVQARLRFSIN
row,SMILES,Potency
1,Cc1c(C)c([N+](=O)[O-])c(C(C)(C)C)c([N+](=O)[O-])c1C,20 µM (active)
2,O=C(O)c1ccc2cc(C(=O)O)ccc2c1,inactive
3,COc1ccc(NC(=O)CC(C)=O)cc1,25.2 µM (active)
4,CC(CO)Oc1ccccc1 (configuration not stated),inactive
5,CCC(=O)OC(=O)CC,inactive
6,CN1CCCCC1CCN1c2ccccc2Sc2ccc(S(C)=O)cc21 (configuration not stated),inactive
7,C=C(CC)C(=O)c1ccc(OCC(=O)O)c(Cl)c1Cl,inactive
8,[Cl][Pt-2]([Cl])([Cl])[Cl],35.7 µM (active)
9,O=c1[nH]c2ccccc2n1CCCN1CCN(C(c2ccccc2)c2ccccc2)CC1,inactive
10,Fc1ccc(C(c2ccc(F)cc2)N2CCNCC2)cc1,inactive
11,CCCCCCCCCCCCCC[N+](C)(C)C,inactive
12,Cc1cc(C(C)(C)C)cc(C)c1CC1=NCCN1,inactive
13,CC1(C)[C@@H](O)CC[C@]2(C)[C@H]3C(=O)C=C4[C@@H]5C[C@@](C)(C(=O)O)CC[C@]5(C)CC[C@@]4(C)[C@]3(C)CC[C@@H]12,inactive
14,C=C(C)c1cccc(C(=C)C)c1,inactive
15,Nc1nc2c(ncn2COCCO)c(=O)[nH]1,inactive
16,Nc1nc(-c2ccccc2)cs1,8.91 µM (active)

# Target: Voltage-gated inwardly rectifying potassium channel KCNH2 (Homo sapiens) (UniProt Q12809)
# Assay: Human Ether-a-go-go-Related Gene (hERG) channel small molecule antagonists: fluorescence cell-based qHTS assay (AID 1671200);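 for activity change, negative = inhibition: hERG-expressing U2OS cells given a thallium stimulus after FluxOR II dye loading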
# Conditions: hERG-U2OS cells, FluxOR thallium flux fluorescence; series mostly up to 76.8 µM
# How it was run: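 Read-out: thallium influx as a surrogate for potassium, tracked as fluorescence (480 nm ex/540 nm em) every second for 2 min after Stimulus Buffer addition in dye-loaded hERG-U2OS cells.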
# Chain of Voltage-gated inwardly rectifying potassium channel KCNH2 (Homo sapiens) (Q12809 whole entry, looked up): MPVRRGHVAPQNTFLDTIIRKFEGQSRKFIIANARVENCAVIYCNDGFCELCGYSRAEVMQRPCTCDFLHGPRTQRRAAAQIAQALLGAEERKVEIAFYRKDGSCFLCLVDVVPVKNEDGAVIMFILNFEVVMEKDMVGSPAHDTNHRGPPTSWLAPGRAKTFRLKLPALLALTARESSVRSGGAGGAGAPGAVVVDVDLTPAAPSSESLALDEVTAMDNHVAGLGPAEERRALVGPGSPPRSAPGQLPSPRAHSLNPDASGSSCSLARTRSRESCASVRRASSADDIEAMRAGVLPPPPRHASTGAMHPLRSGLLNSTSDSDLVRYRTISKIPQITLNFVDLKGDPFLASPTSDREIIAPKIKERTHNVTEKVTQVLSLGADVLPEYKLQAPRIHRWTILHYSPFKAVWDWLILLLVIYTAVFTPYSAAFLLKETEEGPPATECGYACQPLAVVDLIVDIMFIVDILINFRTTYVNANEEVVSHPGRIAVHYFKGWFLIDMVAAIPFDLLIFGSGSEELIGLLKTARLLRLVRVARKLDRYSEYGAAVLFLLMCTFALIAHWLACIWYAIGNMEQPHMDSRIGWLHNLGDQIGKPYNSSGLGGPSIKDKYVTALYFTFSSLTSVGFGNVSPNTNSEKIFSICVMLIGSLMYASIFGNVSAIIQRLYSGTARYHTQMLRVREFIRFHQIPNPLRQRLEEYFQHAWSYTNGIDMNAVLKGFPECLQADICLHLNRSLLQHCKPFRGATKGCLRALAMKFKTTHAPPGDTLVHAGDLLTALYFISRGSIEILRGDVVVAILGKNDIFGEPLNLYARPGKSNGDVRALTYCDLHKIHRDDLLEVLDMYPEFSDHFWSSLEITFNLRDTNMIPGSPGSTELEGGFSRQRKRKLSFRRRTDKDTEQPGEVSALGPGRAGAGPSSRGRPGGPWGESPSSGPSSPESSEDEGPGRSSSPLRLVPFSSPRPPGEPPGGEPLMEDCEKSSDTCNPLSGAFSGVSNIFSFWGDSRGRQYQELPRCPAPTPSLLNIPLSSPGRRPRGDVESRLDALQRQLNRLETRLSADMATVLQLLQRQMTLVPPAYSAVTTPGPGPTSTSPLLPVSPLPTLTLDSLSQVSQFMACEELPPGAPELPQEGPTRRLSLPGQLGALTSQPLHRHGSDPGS
SMILES,Potency,"activity change, negative = inhibition"
O=C(O)c1ccc2cc(C(=O)O)ccc2c1,inactive,–
C#C[C@]1(O)CC[C@H]2[C@@H]3[C@H](C)CC4=C(CCC(=O)C4)[C@H]3CC[C@@]21C,inactive,–
Cc1c(C)c2c(c(C)c1OC(=O)c1cccnc1)CC[C@@](C)(CCC[C@H](C)CCC[C@H](C)CCCC(C)C)O2,inactive,–
C#Cc1ccc(-c2ccccc2F)cc1,inactive,–
NC[C@H]1O[C@H](O[C@H]2[C@H](O[C@@H]3O[C@H](CO)[C@@H](O)[C@H]3O)C(O)[C@H](N)C[C@@H]2N)[C@H](N)[C@@H](O)[C@@H]1O (some centres not stated),–,-0.219% [at 6.97 µM]
C[Si](Cl)(c1ccccc1)c1ccccc1,inactive,–
Cc1ccc(C)cc1,inactive,–
COc1ccc(NC(=O)CC(C)=O)cc1,inactive,–
CC(CO)Oc1ccccc1 (configuration not stated),inactive,–
CCC(=O)OC(=O)CC,inactive,–
C=C(CC)C(=O)c1ccc(OCC(=O)O)c(Cl)c1Cl,inactive,–
O=c1[nH]c2ccccc2n1CCCN1CCN(C(c2ccccc2)c2ccccc2)CC1,379 nM (active),–
O=[N+]([O-])c1cccc(C(F)(F)F)c1,inactive,–
Nc1ccc(NCCO)c([N+](=O)[O-])c1,inactive,–
CC1(C)CC(O)CC(C)(C)N1,inactive,–
Cc1ccc(N/N=c2\c(=O)cc/c(=N\Nc3ccc(S(=O)(=O)O)cc3)c2=O)c(C)c1,inactive,–

SMILES,Potency,"activity change, negative = inhibition"
OCC(F)(F)F,inactive,–
CCCCCCCCCCCCCC[N+](C)(C)C,13.3 µM (active) and 19.5 µM (active) and 21.3 µM (active),–
CCOc1ccc2ccccc2c1C(=O)N[C@@H]1C(=O)N2[C@@H]1SC(C)(C)[C@@H]2C(=O)O,inactive,–
CCN1C(=O)c2ccccc2C1Nc1ccc(OCCN2CCCCC2)cc1 (configuration not stated),inactive,–
Cc1cccc(C)c1NC(=O)c1ccc(N)cc1,inactive,–
O=C(O)c1cc(N=Nc2ccc([N+](=O)[O-])cc2)ccc1O,inactive,–
CCO[Si](OCC)(OCC)OCC,inactive,–
CCCCCCCCCCCCOC(=O)c1ccc(O)cc1,inactive,–
CC(N=C(NC#N)Nc1ccncc1)C(C)(C)C (configuration not stated),inactive,–
COc1cccc(OC)c1C(=O)O,inactive,–
C=C(C)c1cccc(C(=C)C)c1,inactive,–
CC(C)OC(=O)C(O)(CC(=O)O)CC(=O)O,inactive,–
Cc1ccc(O)c(O)c1,inactive,–
Cc1c(F)c(N2CCNC(C)C2)cc2c1c(=O)c(C(=O)O)cn2C1CC1 (configuration not stated),inactive,–
Nc1nc(-c2ccccc2)cs1,inactive,–
